# In PubChem BioAssay AID1347426 (Functional Genomics Laboratory (NCATS/FGL), 2020):
# About 1,400 (4.5%) of roughly 31,000 sequences were called active.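 Rule for the calls: active = median seed-adjusted z-score above 1 or below -1; inactive = the rest.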 This excerpt belongs to a sample that is enriched for actives.
# Assay: Novel Modifiers of Survival Motor Neuron (SMN) Protein: Gene Identification via Genome-wide siRNA Screen;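 note: luminescence tracks full-length SMN protein made from the SMN2 reporter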
# Conditions: HEK293T SMN2-luciferase reporter, siRNA knockdown, 72 h; actives lie on both sides
# Outline: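 Each of three siRNAs per gene is reverse-transfected (1 pmol) into reporter HEK293T cells whose luciferase output tracks SMN protein level. After 72 h culture, ONE-Glo luminescence is control-normalized, log10-transformed and MAD-standardized; Common Seed Analysis deprioritizes seed-driven hits.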
row,Sequence,median seed-adjusted z-score
1,UUAUCACAGAGCAACCUAATT against NUBPL,0.105 (inactive)
2,AAGGCUACUUAACAAAGGATT against S100A10,0.366 (inactive)
3,GAGUUCGUCGAAUCCCAAATT against SETMAR,0.191 (inactive)
4,GUAUCUGACUGACAUCCUUTT against PLCH2,0.593 (inactive)
5,CUAUGGACUUCAUCGCUUUTT against EEF1E1,-1.45 (active)
6,GCUAAAGAGAGAUAUGGAATT against DARS,0 (inactive)
7,GUACGAGACCUGUUCCAGATT against UCK2,-1.51 (active)
8,GAACGAGUCCUUUACUACATT against GFM1,-0.0641 (inactive)
9,CAAUCCUCAUGCUAAACCATT against SGK1,-0.659 (inactive)
10,GCUAGACCGACCCACCAUATT against FKBP6,-1.12 (active)
11,UGGUGAAAAUUACAUCUGATT against CIP29,-1.18 (active)
12,CAUCCAUUAUGACCUGCUATT against ACO2,-1.57 (active)
13,CUACCAGGCUUAAUAGGAATT against GFM2,0.26 (inactive)
14,AGCAGAAGAUGGUAGAUGATT against VIL1,0.368 (inactive)
15,AAUUCAAGCUAUGAAGAUATT against ACO2,-1.57 (active)
16,AGAAUGUGCGGCUUAUUGATT against CCDC88B,-0.153 (inactive)
17,CAGCUAUACAGGAAUUAUUTT against SLC25A16,0.0479 (inactive)
18,CCAUUAACGAGCUGCUUAATT against PLK1,-2.57 (active)
19,CGAGUGCACUGCUGCCUAUTT against 5-Sep,-0.0749 (inactive)
20,CAAGAUUCUUGACCUUGAATT against PDP2,-0.0726 (inactive)
21,GGAAUAUGCAUAUCAUGGATT against LNPEP,-0.386 (inactive)
22,UGUUCAGUCUGGAAUUUCATT against MAP2K1,0.942 (inactive)

row,Sequence,median seed-adjusted z-score
1,GCCGUGACAUGAUAGGCAUTT against DDX41,-0.611 (inactive)
2,GGUGGUUGCUGUAUAUGGATT against KCTD9,1.31 (active)
3,GACAGACUGUGCAUAUGUATT against GPR15,0.101 (inactive)
4,GAAUUAAAGAUUUGGUUGATT against EFCAB1,-0.719 (inactive)
5,GCAGAGAUUUCCAAGAAAATT against GPR32,-1.2 (active)
6,CCAAGGAGUCGUCUACUUUTT against B3GAT3,-0.00603 (inactive)
7,GGUGAAUACUUCCGGUACATT against SULT2B1,0 (inactive)
8,GGAUGAGAAGGAUAAUGAUTT against IRF6,-1.79 (active)
9,GGACUCAGACGAGUUUUAUTT against CYP11B1,-0.199 (inactive)
10,GAAAAUCACCAAAACAUACTT against WHSC1,1.17 (active)
11,CAACUGUUCCAACAACAAUTT against HAVCR1,-0.306 (inactive)
12,GCAAGACAACCAUUCUGUATT against ARF4,0.346 (inactive)
13,GGUCUAACUCAAUAAUGGATT against REV3L,0.062 (inactive)
14,GGAGUGCUAGAAUCUACUATT against HEPH,-0.293 (inactive)
15,CGAUGGGUAUGAGCCUGGATT against ATHL1,0 (inactive)
16,CAAGUACAAUACUAACUGUTT against ZNF280C,0.336 (inactive)
17,AGAAGACCCGUAGACUGAATT against NEUROG2,-0.366 (inactive)
18,GGCAAUGCUUUACUAUGAATT against ABCG8,-0.0233 (inactive)
19,CCUCAACAGUGUCUACAUUTT against LYL1,-0.118 (inactive)
20,CGAGUGUUCCCGGACAACATT against PODNL1,-0.448 (inactive)
21,AGAGAUCACCGAUUACAGATT against ISG20,0.0209 (inactive)
22,CGAGUGAAAGAAUCAAUAUTT against OXSR1,-0.0682 (inactive)

row,Sequence,median seed-adjusted z-score
1,CCGGAAAUUUGGGACGCAATT against DHX58,-0.302 (inactive)
2,AGUUCUCGGAGGUGCUUAATT against CKB,-0.236 (inactive)
3,GCCCUACAUGGUAAAUUCATT against GTDC1,0.2 (inactive)
4,CGAUCAAUGUUAGAAGUUATT against ACTR2,0.548 (inactive)
5,GCUCGAUUAACAAAAUAUATT against SLC30A5,0.401 (inactive)
6,GGACUACAGUAUACAUUGUTT against PCDH24,0.345 (inactive)
7,GCAGAGAACUGGUUCCGAATT against ZNF512B,0.212 (inactive)
8,CUGUUGCACUUCACAUUUUTT against TRIP13,1 (active)
9,GUUUCGGACCUAUCUCUGATT against RBM3,0.0539 (inactive)
10,CUCUAAUGUUAAUCCGAGATT against MED14,-3.22 (active)
11,CUAACGAAGAUUCACCCAATT against ASPN,-0.0432 (inactive)
12,CGGCAAUUGUUGACGUGAATT against TXNDC11,0.642 (inactive)
13,CUGGAACAGUGUACCCAAATT against CD2AP,0.113 (inactive)
14,CACCUGUUCUAUCACAGUATT against NOP2,1.15 (active)
15,CCAUUAAUGAAUUAGUCUATT against TXN,-0.195 (inactive)
16,CCACCUUCCUUAUCGACAUTT against FZD8,-0.177 (inactive)
17,GGAUUAUAGUGUCACCUAUTT against CPD,-0.198 (inactive)
18,GGGCUGUUAUUUCAAGAAATT against GALNT13,-0.0149 (inactive)
19,GGAGCAACAUUAUAGUCAATT against TGS1,-0.564 (inactive)
20,GGUCGAAGCUGUGCAAGGATT against TPPP,-0.16 (inactive)
21,GCUUUGUGAACGACAAUUATT against RABGGTB,-0.856 (inactive)
22,AGACAAUGAUCAUAGACAATT against IDH3B,-0.642 (inactive)

row,Sequence,median seed-adjusted z-score
1,GGAAACCAGUGGAUAUUAATT against F11,-0.0319 (inactive)
2,GGCGAAGUGUCCGACAGAATT against ZNF747,0.379 (inactive)
3,GGAGGUCUCAAGUUCAACATT against LENG8,-0.00539 (inactive)
4,CGAUCGCAAGUACCACGAATT against ATP8B1,0.357 (inactive)
5,GAUGAUUCGUUGGUAUCUATT against GRIA2,-1.02 (active)
6,ACAUGAUCUUGGACCUGGATT against CSNK2B,-1.62 (active)
7,GCUAGUCUUCUGGAAGUUATT against SRPRB,0.000693 (inactive)
8,GACCUAUGCAGUUCGAAAATT against SFRS1,-1.66 (active)
9,GCAAGGCGGUGUUUAUGGATT against DLX1,0.0356 (inactive)
10,GGACCCAAUCAACUCAAUATT against SS18,0.34 (inactive)
11,CAGCGAUUUUAAAUCGUAUTT against HSD17B13,-0.329 (inactive)
12,GCGGCUAACAGGAUAUGUATT against ACTN2,0.165 (inactive)
13,GCAGAGCGGGUUAAAAUGATT against DNAJC2,-0.0357 (inactive)
14,UCAUGUGCCUGGAAAUUAATT against AIRE,0.308 (inactive)
15,GGUGUAAAAGUGAUUAUAATT against LCLAT1,0 (inactive)
16,GCGUUAUCCUCGUACCUUUTT against STC2,-0.00039 (inactive)
17,AGACAGCUGCGAAUCUGGATT against MEFV,0 (inactive)
18,CCCACAUUCUUGUCCGGCATT against ADAMTS4,-0.0153 (inactive)
19,GGCUUCUACUGGUGUCUGATT against PIGR,-0.35 (inactive)
20,CCACGAUGUGGGAUAAUAATT against GALNAC4S-6ST,0.218 (inactive)
21,GAUCUGUGCUAUACUGACATT against EFTUD2,-1.25 (active)
22,CGUGCACUAUAUUGCAGUUTT against PRMT2,0.0895 (inactive)

row,Sequence,median seed-adjusted z-score
1,GCCAGAAUCCUUUAGCAGUTT against CRTC1,0.00363 (inactive)
2,CCAUUUCCAGAGGCCCAGATT against SLC22A12,-0.148 (inactive)
3,GGACAACAACUGAAAUGUATT against ZIM3,-0.02 (inactive)
4,CCUCAAGCCUGUAGAAGAATT against SMNDC1,-1.54 (active)
5,GCUCCAACAUGGUCUACAATT against POLE,-1.55 (active)
6,GAAUAUCGGUUGGAUUAUATT against ITGAV,1.17 (active)
7,GGUCAUUGUGAAAAGUAGATT against GCLM,0.0509 (inactive)
8,GCGAAUCCAGGAUCAAGAATT against TRIP4,-0.0385 (inactive)
9,UCCUCAACGUGUGCGAUGATT against KCNG1,-0.00995 (inactive)
10,CUACCGUAACAACCGAAAATT against SCN10A,-0.401 (inactive)
11,CUCUACACCGUGUACAUCATT against CHRM4,-0.856 (inactive)
12,CCUUCAAUGUGGGCUACCATT against DEGS2,-0.305 (inactive)
13,GGAACAUCGAAAUCGUGUATT against DDX6,1.12 (active)
14,GCAUGCUGUUAGCCGAUAATT against TOMM70A,0.0717 (inactive)
15,GCAGAUGGUUAUAAGCACATT against GLA,-0.494 (inactive)
16,GGUUGUUGGUUGGACUGUUTT against GDE1,-0.256 (inactive)
17,CGGGAUUUAUAGGCAAUGATT against RNASEH1,-0.0205 (inactive)
18,GCACCUCUCUGCUAACUGUTT against PGC,0.884 (inactive)
19,GCAUCAAUGUACCUCCACATT against ETV4,-0.186 (inactive)
20,GAACCUCAGUCAAAUCGAUTT against OXSR1,-0.0682 (inactive)
